Smad3 inh: inhibitors of human Smad3 transcription factor binding | P84022 | TR-FRET Smad3/Dy647-FoxH1 peptide binding, europium anti-His | inhibition, % at 25 µM | 0.29% of 88,000 active | AID 630;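 active means compounds that reduce the energy-transfer binding signal between the protein and its labelled peptide by more than half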
ERb SRC1 inh: blocks coactivator binding to human estrogen receptor beta | Q92731 | AID 633 | inhibition, % at 25.6 µM | 1.3% of 86,000 active | TR-FRET ER-beta LBD / SRC1-Cy5 peptide binding; receptor agonist-loaded with 1 µM estradiol;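 active means compounds whose percent inhibition of the receptor-coactivator binding signal exceeds about 50% in the single-dose screen, limit read from the data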
ERa SRC1 inh: blocks coactivator binding to human estrogen receptor alpha; P03372; TR-FRET ER-alpha LBD / SRC-1 peptide, estradiol-bound; inhibition, % at 25.6 µM; 1.7% of 86,000 active; in the data active means inhibition above about 50%
ERa SRC1 pot: ER-alpha (human) coactivator binding potentiation. TR-FRET ERalpha-LBD/SRC-Cy5 coactivator binding, 2 h; 100 = basal binding, no effect. coactivator binding (% of control), % at 25.6 µM. P03372. AID 639. 1.3% of 86,000 active; in the data active means activity above about 200%;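 further: binding measured in presence of low estradiol as agonist stimulus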
Of the large screens only hits and unclear results are named; the others gave an inactive call; [ ] = remark or other dose. This is a sample that favours compounds with a hit; in the whole collection about 3.7% have one here.

CC(C)(C)c1nnc2sc(SC/C(O)=C(\C#N)c3nc4ccccc4[nH]3)nn2c1=O	ERb SRC1 inh 62, ERa SRC1 inh 69[fluorescence artefact?]
N=C(N)SCc1ccc(Cl)cc1Cl (tested in a mixture with another compound)	none (no result: ERb SRC1 inh, ERa SRC1 inh, ERa SRC1 pot)
COc1ccc(-c2nn(C)c(=O)c3ccccc23)cc1NC(=O)Cn1nc(C)c2ccccc2c1=O	ERb SRC1 inh 50[fluorescence artefact?], ERa SRC1 inh 63, ERa SRC1 pot 287[fluorescence artefact?]
O=C(Oc1cccc(-n2cnnn2)c1)c1sc2ccccc2c1Cl	ERa SRC1 pot 246
COc1ccc(NC(C)=O)cc1NC(C)C(=O)Nc1cccc2ccccc12 (stereo unspecified)	none
CCN1C(=S)SC(=O)C1=C1C=C(C)N(CCOC)C(C)=C1	none
COc1ccccc1-n1c(C)cc(C=O)c1C	none
Cc1ccc2cccc(S(=O)(=O)Nc3ccc4c(c3)OCO4)c2n1	ERb SRC1 inh 75[fluorescence artefact?], ERa SRC1 inh 83[fluorescence artefact?]
COc1cc2c3nnc(-c4ccc(F)cc4)c-3cn(Cc3ccccc3)c2cc1OC	ERa SRC1 pot 424.1[fluorescence artefact?]
O=C(Oc1ccc2ccccc2c1)c1ccco1	none
CC1CCN(CCCNC(=O)c2ccc(CS(=O)(=O)Cc3ccccc3F)o2)CC1	none
Oc1c(Cl)cc(CN(Cc2cc(Cl)c(O)c(Cl)c2)C2CCCCC2)cc1Cl	none (no result: ERb SRC1 inh, ERa SRC1 inh, ERa SRC1 pot)
CCCC(=O)Nc1cccc(NC(=O)CN2CCN(c3ccccc3OC)CC2)c1	ERa SRC1 inh 99[fluorescence artefact?]
COc1ccc(C(O)c2nccn2Cc2ccccc2)cc1OC (stereo unspecified)	none
c1ccc2c(c1)-c1nc3ccccc3cc1[C@@H]2N1CCOCC1	none (no result: ERb SRC1 inh, ERa SRC1 inh, ERa SRC1 pot)
Cn1c(=O)n(-c2cccc(Cl)c2)c(=O)c2c3c(sc21)COC(C)(C)C3	none
Cc1nnc(NC(=O)c2ccc(-c3cccc(C(F)(F)F)c3)o2)s1	ERa SRC1 pot 288
Cc1ccc(C(=O)O)cc1-c1ccc(/C=C2/NC(=O)N(c3ccccc3)C2=O)o1	ERb SRC1 inh 81.0[fluorescence artefact?], ERa SRC1 inh 79.6[fluorescence artefact?]
Cc1ccc(NC(=O)CSc2nnc(-c3ccccc3Br)o2)cc1C	none
CCN(CC)C(=O)c1sc(NC(=O)c2ccoc2C)c(C(=O)OC)c1C	none
Cc1ccc(C(=O)c2c(C)oc3c2C(=O)C(=O)c2ccccc2-3)cc1	none
CC1=C(CC[C@H](C)CO)O[C@@H]2C[C@@H]3[C@H]4CC[C@H]5C[C@@H](O)CC[C@]5(C)[C@@H]4CC(=O)[C@@]3(C)[C@H]12	Smad3 inh 98.7 (no result: ERb SRC1 inh, ERa SRC1 inh, ERa SRC1 pot)
CC(=O)N1CCN=C1SCc1ccc(C)cc1	none
Cc1cc(C)c(C#N)c(SCc2cc3c(cc2Cl)OCO3)n1	ERb SRC1 inh 58[fluorescence artefact?], ERa SRC1 inh 56[fluorescence artefact?]
Cc1c(C(=O)Nc2ccncc2)sc2nc(-c3ccc(F)cc3)cn12	ERa SRC1 pot 367[fluorescence artefact?]
